Reference: PubChem BioAssay AID1259312 (Keith Lab, Institute of Cancer Science, University of …, 2017)
The whole screen tested about 4,500 compounds, of which about 200 (4.4%) were called active.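 The calls were made as follows: active = cell survival measured by absorbance rises more than 2.5-fold over infected cells without compound; inactive = the rest.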 The sample as a whole holds a higher share of actives than the screen did.

Assay: survival after telomere uncapping, modulators, primary screen, cell-based (AID 1259312);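 also: virus expresses mutant telomerase RNA that uncaps telomeres and kills cells; compound added 2 days after infection so exposure lasts 3 days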
Conditions: HCT116 + Ad-hTR-mut, MTT, 5 d; at 10 µM, stronger effect = higher value

Question: For `CCCCNC(=O)Cn1cc([N+](=O)[O-])cn1`, which fold change is on record?
Answer: The fold change was -2.9 (inactive).

Question: Which fold change does the source give for `NS(=O)(=O)c1ccc(N=Cc2cccs2)cc1` here?
Answer: Its fold change is 5.47 (active).

Question: For `N#CC1=C(N)C(C#N)=c2s/c(=C/c3cccc(F)c3)c(=O)n2C1c1cccc(F)c1` (centres undefined), which fold change is on record?
Answer: Its fold change is 3.89 (active).

Question: Which fold change does the source give for `Cc1nccn1CCC(=O)O` here?
Answer: Its fold change is 5.01 (active).

Question: With `Cc1[nH]nc2c1C1(CCSCC1)C(C#N)=C(N)O2` as the compound, how does the fold change read?
Answer: The fold change was -1.42 (inactive).

Question: For `Cc1[nH]c2ccccc2c1C(=O)C(=O)NC(C)(C)C`, which fold change is on record?
Answer: Its fold change is -1.22 (inactive).

Question: For `O=S(=O)(NCCn1cccc1)c1ccc2ccccc2c1`, which fold change is on record?
Answer: The fold change was 1.09 (inactive).

Question: For `C#CCN1C(=O)S/C(=C\c2ccc(N3CCCC3)cc2)C1=O`, which fold change is on record?
Answer: Its fold change is -1.24 (inactive).

Question: For `NNC(=O)c1ccc(COc2ccc3c(c2)CCC3)o1`, which fold change is on record?
Answer: Its fold change is -1.37 (inactive).

Question: For `O=C(O)COc1ccc(Br)cc1/C=C1/NC(=O)NC1=O`, which fold change is on record?
Answer: The fold change was 1.24 (inactive).

Question: For `Cn1c(SC2CCOC2=O)nc2ccccc2c1=O` (centres undefined), which fold change is on record?
Answer: Its fold change is -1.35 (inactive).

Question: Which fold change does the source give for `O=c1[nH]c(SCc2nc3ccc([N+](=O)[O-])cc3[nH]2)nc2ccccc12` here?
Answer: Its fold change is “inactive”.

Question: Which fold change does the source give for `CCc1nnc(NS(=O)(=O)c2ccc(N)cc2)s1` here?
Answer: Its fold change is 3.88 (active).

Question: With `O=S(=O)(NCC1CCCO1)c1ccc(Br)cc1` (centres undefined) as the compound, how does the fold change read?
Answer: Its fold change is 3.1 (active).

Question: For `CC(Sc1ccccn1)c1nc(N)nc(N2CCCc3ccccc32)n1` (centres undefined), which fold change is on record?
Answer: The fold change was -4.94 (inactive).

Question: With `NC(=O)CCCc1c[nH]c2ccccc12` as the compound, how does the fold change read?
Answer: The fold change was 1.03 (inactive).

Question: Which fold change does the source give for `O=S(=O)(c1ccc(Oc2ccc(Br)cc2)cc1)N1CCOCC1` here?
Answer: The fold change was -1.23 (inactive).

Question: For `CC1=NN(c2ccccc2)C(=O)/C1=C\c1cn(-c2ccccc2)nc1C12CC3CC(CC(C3)C1)C2`, which fold change is on record?
Answer: Its fold change is -2.06 (inactive).

Question: With `O=[N+]([O-])c1ccccc1S(=O)(=O)n1cnc2ccccc21` as the compound, how does the fold change read?
Answer: Its fold change is 3.82 (active).

Question: Which fold change does the source give for `COC1OC2COC(c3ccccc3)OC2C(O)C1O` (centres undefined) here?
Answer: The fold change was 3.25 (active).

Question: With `O=[N+]([O-])c1ccc(N2CCN(S(=O)(=O)c3ccc(Cl)cc3)CC2)cc1` as the compound, how does the fold change read?
Answer: Its fold change is -1.84 (inactive).

Question: For `CC(C)(C)c1ccc(C(N2CCCCC2)P(=O)(c2ccccc2)N2CCCCC2)cc1` (centres undefined), which fold change is on record?
Answer: Its fold change is -1.12 (inactive).

Question: Which fold change does the source give for `COC(=O)C1=C(C(=O)OC)SC2(S1)C(C(=O)OC)=C(C(=O)OC)SC1=C2c2cc(OC)ccc2NC1(C)C` here?
Answer: Its fold change is 1.52 (inactive).

Question: With `CC(C)CC(=O)NC1CCCCCC1` as the compound, how does the fold change read?
Answer: Its fold change is -1.5 (inactive).

Question: For `O=c1[nH]c(=O)n([C@@H]2O[C@H](CO)[C@@H](O)[C@H]2O)cc1Br`, which fold change is on record?
Answer: Its fold change is -3.23 (inactive).

Question: With `O=C(C[n+]1ccccc1)c1cccs1` as the compound, how does the fold change read?
Answer: Its fold change is 4.15 (active).

Question: With `CCc1sc(/C=C(/C#N)C(=O)OC)cc1[N+](=O)[O-]` as the compound, how does the fold change read?
Answer: The fold change was -2.59 (inactive).

Question: For `CS(=O)(=O)Nc1cccc(Cl)c1Cl`, which fold change is on record?
Answer: The fold change was -1.31 (inactive).

Question: Which fold change does the source give for `CN(C)c1ccc(/C=N/c2nccs2)cc1` here?
Answer: The fold change was -1.55 (inactive).

Question: With `O=C(O)c1[nH]c(=O)[nH]c(=O)c1[N+](=O)[O-]` as the compound, how does the fold change read?
Answer: Its fold change is 1.2 (inactive).

Question: For `O=C(CCn1cnnn1)Nc1nc2cc(OC(F)(F)F)ccc2s1`, which fold change is on record?
Answer: The fold change was 1.2 (inactive).

Question: For `Cc1ccc(-c2n[nH]c(=S)n2C)cc1Cl`, which fold change is on record?
Answer: Its fold change is -1.92 (inactive).

Question: With `CCOc1ccc(-n2c(C)cc(C(=S)N3CCOCC3)c2C)cc1` as the compound, how does the fold change read?
Answer: Its fold change is -3.28 (inactive).

Question: With `CC(=O)Nc1nonc1NC(=O)C(F)(F)F` as the compound, how does the fold change read?
Answer: Its fold change is -1.07 (inactive).

Question: With `COC(=O)NNC(=O)CCCOc1ccc(Cl)cc1Cl` as the compound, how does the fold change read?
Answer: The fold change was 1.34 (inactive).

Question: For `CC(C)N1C=C(Cc2ccc(F)cc2)C2=C(C1)C(c1ccc(F)cc1)C(C#N)=C(N)O2` (centres undefined), which fold change is on record?
Answer: The fold change was 1.45 (inactive).

Question: For `N#Cc1c(N)nc2c(c1-c1cccc(Br)c1)CCCCC2`, which fold change is on record?
Answer: Its fold change is -1.02 (inactive).

Question: With `C=CCN(CC=C)C(=O)Cc1cccs1` as the compound, how does the fold change read?
Answer: The fold change was -1.46 (inactive).

Question: For `OCc1ccc(O)c2ncccc12`, which fold change is on record?
Answer: Its fold change is -7.69 (inactive).

Question: Which fold change does the source give for `N#CC1=C(N)N(Cc2ccccc2)C2=C(COC/C2=C/c2cccnc2)C1c1cccnc1` (centres undefined) here?
Answer: The fold change was 2.64 (active).

Question: For `COc1nc(-c2ccccc2)cc(-c2ccccc2)c1C#N`, which fold change is on record?
Answer: The fold change was 1.46 (inactive).

Question: For `N#CC(C#N)=Cc1ccc(-c2cccc(C(F)(F)F)c2)o1`, which fold change is on record?
Answer: Its fold change is 2.62 (active).

Question: For `N=C1S/C(=C/c2cn[nH]c2-c2ccc(F)cc2)C(=O)N1c1nonc1N`, which fold change is on record?
Answer: Its fold change is -1.44 (inactive).

Question: Which fold change does the source give for `CC(=O)Nc1ccc(S(=O)(=O)N2CCCC2C(=O)NC2CC2)cc1` (centres undefined) here?
Answer: Its fold change is -1.03 (inactive).

Question: With `COC(=O)c1cc2cc(Br)ccc2o1` as the compound, how does the fold change read?
Answer: The fold change was -2.17 (inactive).

Question: Which fold change does the source give for `O=c1nc(N2CCOCC2)nc(Nc2ccccc2)[nH]1` here?
Answer: Its fold change is “active”.

Question: For `Cn1nccc1C(=O)Nc1nc2ccccc2s1`, which fold change is on record?
Answer: Its fold change is -1.5 (inactive).

Question: With `N#Cc1c(-c2ccc(Cl)cc2Cl)csc1N` as the compound, how does the fold change read?
Answer: Its fold change is -1.22 (inactive).

Question: Which fold change does the source give for `CS(=O)(=O)Nc1ccc2c3c(cccc13)CC2` here?
Answer: Its fold change is 2.67 (active).

Question: With `O=[N+]([O-])c1cc(Br)cc(C=Nc2ccc(N=Cc3cc(Br)cc([N+](=O)[O-])c3O)cc2)c1O` as the compound, how does the fold change read?
Answer: The fold change was “inactive”.

Question: Which fold change does the source give for `O=c1ccc(=O)n2n1Cc1ccccc1C2` here?
Answer: Its fold change is 3.52 (active).

Question: Which fold change does the source give for `Cc1ccc2c(c1)-c1c(ssc1=S)C(C)(C)N2` here?
Answer: Its fold change is 2.39 (inactive).

Question: Which fold change does the source give for `O=c1[nH]c2nonc2[nH]c1=O` here?
Answer: The fold change was “inactive”.

Question: For `CN1CCc2c(sc(N)c2C#N)C1`, which fold change is on record?
Answer: The fold change was 1.58 (inactive).

Question: For `O=[N+]([O-])c1ccc(Sc2nnnn2-c2ccccc2)c2cccnc12`, which fold change is on record?
Answer: The fold change was -73.2 (inactive).

Question: Which fold change does the source give for `COCCCNS(=O)(=O)c1cc(Cl)ccc1Cl` here?
Answer: The fold change was -1.38 (inactive).

Question: With `CN1CCN(Cc2cc(Cl)c3cccnc3c2O)CC1` as the compound, how does the fold change read?
Answer: The fold change was 3.37 (active).

Question: With `Cc1cc(C)cc(OCC(=O)N=Nc2c(O)[nH]c3ccccc23)c1` as the compound, how does the fold change read?
Answer: The fold change was “inactive”.

Question: With `Cc1cc(C)n(C(=O)c2nn(C)cc2[N+](=O)[O-])n1` as the compound, how does the fold change read?
Answer: The fold change was 1.61 (inactive).

Question: For `c1ccc(N/N=C2/C/C(=N\Nc3ccccc3)c3ccccc32)cc1`, which fold change is on record?
Answer: The fold change was -1.1 (inactive).

Question: Which fold change does the source give for `Cc1cc(C)n(-c2nc(N3CCOCC3)nc(N3CCOCC3)n2)n1` here?
Answer: Its fold change is 1.04 (inactive).

Question: With `N#CCN(CC#N)C(=O)c1ccco1` as the compound, how does the fold change read?
Answer: Its fold change is -1.86 (inactive).

Question: For `CSC(=Nc1ccc(C)c(C)c1)NC#N`, which fold change is on record?
Answer: Its fold change is 3.26 (active).

Question: Which fold change does the source give for `CN1CC=C2[C@H](C1)[C@@H](c1ccccc1F)C(C#N)=C(N)C2(C#N)C#N` here?
Answer: Its fold change is 1.08 (inactive).

Question: With `O=c1oc(-c2cccc(F)c2)nc2ccc(Br)cc12` as the compound, how does the fold change read?
Answer: Its fold change is -1.47 (inactive).

Question: Which fold change does the source give for `CSc1ccc(C2C(C#N)=C(N)Oc3n[nH]c(C(C)(C)C)c32)cc1` (centres undefined) here?
Answer: The fold change was -1.76 (inactive).

Question: Which fold change does the source give for `O=S(=O)(Nc1cccnc1)c1cc(Cl)ccc1Cl` here?
Answer: The fold change was 1.16 (inactive).

Question: Which fold change does the source give for `NC(=O)c1no[n+]([O-])c1C(N)=O` here?
Answer: The fold change was -1.25 (inactive).

Question: For `c1ccc(CC2=NCCN2)cc1`, which fold change is on record?
Answer: Its fold change is -1.2 (inactive).
